# Experimental data from PubChem BioAssay (NCI).
# Compounds without any hit were thinned out: in the full panel of roughly 83,000, 20% have a hit.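 Results are percent growth after 48 hours of single-concentration exposure. 100 means growth as in untreated cells, lower positive values show inhibition; negative values down to -100 show cell death.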 A number with no mark means an inactive call. Calls of active or inactive are those of the source. The calls were made as follows: active = growth percent below 10; inactive = the rest.
# Assays:
# Test in all cases: NCI-60 one-dose screen, 48 h (100 = growth as untreated, 0 = no growth, -100 = all killed)
# Conditions in all cases: 10 µM unless noted
# HCT-15 colon = test system: HCT-15 colon
# HT29 colon = test system: HT29 colon
# SNB-75 CNS = test system: SNB-75 CNS
# SNB-19 CNS = test system: SNB-19 CNS
# U251 CNS = test system: U251 CNS
# PC-3 prostate = test system: PC-3 prostate
# SK-MEL-5 melanoma = test system: SK-MEL-5 melanoma
# UACC-62 melanoma = test system: UACC-62 melanoma
# LOX IMVI melanoma = test system: LOX IMVI melanoma
# SK-MEL-28 melanoma = test system: SK-MEL-28 melanoma
SMILES,growth (HCT-15 colon),growth (HT29 colon),growth (SNB-75 CNS),growth (SNB-19 CNS),growth (U251 CNS),growth (PC-3 prostate),growth (SK-MEL-5 melanoma),growth (UACC-62 melanoma),growth (LOX IMVI melanoma),growth (SK-MEL-28 melanoma)
CCN1C(=O)N(CC)C2C1NN=c1s/c(=C3\C(=O)N(C4CCCC4)c4ccccc43)c(=O)n12 (stereo not given),15.8%,1.3% (active),-21.9% (active),34.9%,18.3%,25.3%,12.7%,34.9%,30.3%,57.9%
COc1cc(C(=O)/C=C/c2cc(C(=O)c3cc(OC)c(OC)c(OC)c3)ccc2OC)ccc1N,-10.2% (active),-58.3% (active),29.5%,-7.07% (active),-79.9% (active),-20.6% (active),-83.3% (active),-79.8% (active),-78.8% (active),-53.4% (active)
O=C(CCC(=O)OC1CCCC1)OC1CCCC1,93.6%,98.3%,77.3%,96.6%,92.2%,93.8%,99.3%,103%,105%,99.3%
O=C1Nc2ccc(Br)cc2C1=N/C=c1\[nH]c(=O)/c(=C/c2ccc(Cl)cc2)s1,90.3%,97.9%,93.9%,94%,83.7%,92%,99.1%,91.2%,103%,105%
COc1cc(C(=O)CCCl)ccc1O,95.2%,112%,85.8%,101%,103%,95%,103%,97.4%,90.5%,107%
C#CCN1C(=O)/C(=c2\sc3n(c2=O)NC2C(N=3)N(CC)C(=O)N2CC)c2ccccc21 (stereo not given),43.8%,26.2%,14.2%,89.1%,94.4%,47.5%,53%,54.1%,60.3%,57.3%
Cc1ccc2nc(-c3c(CCCO)noc3N)[nH]c(=O)c2c1,105%,113%,82.2%,113%,99.6%,96%,99.6%,104%,100%,112%
COc1ncc(-c2ccc3ncnc(Nc4cccc(Cl)c4)c3c2)cc1NS(=O)(=O)C1CC1,27.6%,29.7%,-1.09% (active),49.7%,59.9%,24.4%,37.3%,25.1%,34.8%,39.4%
COc1cc(-c2nc(-c3nc4ccccc4[nH]3)cc3c2[nH]c2ccccc23)cc(OC)c1OC,42.3%,49.7%,79.3%,66.9%,48%,14.1%,29%,28.5%,38.7%,44.2%
Clc1ccc([I+]c2ccc(Cl)cc2Cl)c(Cl)c1,30.2%,-26.8% (active),34%,87.8%,6.72% (active),9.9% (active),104%,12.3%,10.5%,87.3%
Cc1cc(Nc2nc(-c3ccc(F)cc3)nc3ccccc23)n[nH]1,33.9%,22.5%,-21% (active),80.2%,88.4%,56.5%,73.7%,40.8%,32.6%,56.3%
CCn1cc(C(=O)O)c(=O)c2cc(F)c(N3CCN(S(=O)(=O)c4ccc(OC)c(OC)c4)CC3)cc21,102%,102%,85.5%,96.2%,106%,90%,93.5%,95.2%,85.8%,102%
Cc1nc(Nc2cccnc2)sc1C(=O)/C=C/c1ccc(Cl)cc1,15%,6.4% (active),-1.63% (active),14.2%,3.86% (active),29.4%,73.1%,36.1%,0.346% (active),77.8%
COc1cc(C2C3=C(COC3=O)Nc3c2ccc2c3CCCC2)cc2c1OCO2 (stereo not given),11.2%,-3.84% (active),34.3%,36.1%,23.1%,31.7%,-18.8% (active),36.4%,27.7%,70.1%
O=C(O)c1ccc(-n2c(=O)c3ccccc3c3ccccc3c2=O)cc1,104%,98.5%,92.9%,104%,102%,98.9%,104%,105%,103%,113%
CC(=O)C1CCC(C)=CC1=O (stereo not given),99.4%,103%,81.5%,101%,97.4%,96.3%,108%,101%,94%,103%
CCCCCC/C=C\CCCCCCCCOc1ccc(CCOP(=O)(O)OCC[N+](C)(C)C)cc1,85%,30.2%,75.3%,39.4%,27.5%,14.8%,84.9%,71.1%,81.3%,95.5%
COc1cc(NC(=O)CSc2nc3ccc(C)cc3c(=O)n2-c2ccccc2)cc(OC)c1OC,81.1%,109%,57.4%,88%,93.9%,82%,77.8%,77.5%,75.9%,83.7%
COc1cccc2nc(Nc3ccc(NC(=O)c4ccc5ncccc5c4)cc3)ccc12,51.5%,63.3%,80.8%,90.3%,61.8%,52.3%,80.7%,97.4%,84.6%,73.8%
Oc1ccc(N=Cc2ccccc2)cc1,82%,105%,105%,98.8%,96.1%,68.3%,83.4%,97.5%,95.3%,113%
COC(=O)CCCCN=Cc1c(O)c(O)c(C(C)C)c2cc(C)c(-c3c(C)cc4c(C(C)C)c(O)c(O)c(C=NCCCCC(=O)OC)c4c3O)c(O)c12,11.1%,4.56% (active),42.6%,17.6%,11.1%,12.1%,28.6%,33.5%,17.4%,31.1%
COc1cccc2cc(-c3cc4ccccc4[nH]3)/c(=N/C(=S)Nc3ccccc3)oc12,89.2%,81.8%,-45.3% (active),66.1%,77%,68.8%,76.1%,76%,80%,80.1%
Cc1ccc(C(=O)c2sc3nc4c(cc3c2N)CCCC4)c(C)c1,29.8%,9.13% (active),-14.3% (active),51.5%,21.2%,5.81% (active),24.6%,24.3%,30.6%,55%
CCN1C(=O)N(CC)C2Nn3c(s/c(=C4\C(=O)N(C5CCCC5)c5ccccc54)c3=O)=NC21 (stereo not given),51.2%,21.3%,8.34% (active),79.2%,58.9%,46.5%,34.8%,61.9%,64.5%,73.4%
COc1ccc(OC)c(/C=C2\Oc3cc(OCCN4CCCC4)ccc3C2=O)c1,93.7%,23.8%,95.7%,94.3%,89.5%,91.5%,89.2%,100%,90.3%,101%
CCn1cc(C(=O)O)c(=O)c2cc(F)c(N3CCN(S(=O)(=O)c4c(C)cc(C)cc4C)CC3)cc21,71.5%,94.8%,70.8%,89.9%,83.3%,61.4%,79.5%,75.9%,61.3%,91.7%
COc1cccc(-c2nc3sccn3c2-c2ccnc(NCCNS(=O)(=O)c3ccccc3)n2)c1,42.9%,34%,79.8%,97.3%,71.9%,69.2%,28.2%,32.5%,48%,66.4%
CCNC(=O)C1CCCN1C(=O)C(CCCN=C(N)N)NC(=O)C(CC(C)C)NC(=O)C(CC(C)C)NC(=O)C(Cc1ccc(O)cc1)NC(=O)C(CO)NC(=O)C(Cc1c[nH]c2ccccc12)NC(=O)C(Cc1cnc[nH]1)NC(=O)C1CCC(=O)N1 (stereo not given),102%,97.4%,90.3%,102%,94.8%,81.8%,95%,110%,95.1%,168%
